The whole screen tested about 54,000 compounds, of which about 120 (0.22%) were called active. About 8% were inconclusive and are not listed. Calls come from the whole dose curve; as a rule, active = well fitted inhibition curve with a large enough effect; inconclusive = small, poorly fitted or top-dose-only effect, or effect the other way; inactive = flat fitted curve, though single readings scatter. What follows is part of a selection rich in actives, with near analogues and random picks from the rest.
These compounds were tested against Fumarate hydratase, mitochondrial (Homo sapiens) (UniProt P07954) (assay: Identification of activators of human fumarate hydratase by quantitative high-throughput screening). Conditions: FH coupled MDH/diaphorase resazurin fluorescence, 15 min; series mostly up to 79.9 µM; activity change, negative = inhibition: at the top concentration.
Sequence of Fumarate hydratase, mitochondrial (Homo sapiens) (P07954 whole entry, looked up): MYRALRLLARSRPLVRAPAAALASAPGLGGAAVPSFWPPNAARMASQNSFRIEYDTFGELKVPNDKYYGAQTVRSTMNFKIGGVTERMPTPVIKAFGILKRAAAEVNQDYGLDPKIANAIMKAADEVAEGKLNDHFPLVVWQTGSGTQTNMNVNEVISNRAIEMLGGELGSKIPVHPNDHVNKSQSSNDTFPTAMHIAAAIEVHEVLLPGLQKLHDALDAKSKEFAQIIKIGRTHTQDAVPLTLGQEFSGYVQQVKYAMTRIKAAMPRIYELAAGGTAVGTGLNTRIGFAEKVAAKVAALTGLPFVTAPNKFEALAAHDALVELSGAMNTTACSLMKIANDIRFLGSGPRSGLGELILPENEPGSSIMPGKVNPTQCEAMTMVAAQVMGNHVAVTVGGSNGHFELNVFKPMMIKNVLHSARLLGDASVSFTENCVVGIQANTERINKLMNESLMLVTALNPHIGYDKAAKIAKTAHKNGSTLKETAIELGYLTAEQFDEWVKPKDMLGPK
Text: Fumarate hydratase (FH) is a metabolic enzyme that is part of the Krebs-cycle, and reversibly catalyzes the hydration of fumarate to malate. Mutations of the FH gene have been associated with fumarate hydratase deficiency (FHD), hereditary leiomyomatosis, renal cell cancer (HLRCC), and other diseases. Currently there are no high-quality small molecule probes for studying human fumarate hydratase. To address this, we developed a quantitative high throughput screening (qHTS) FH assay and screened a total of 57,037 compounds in dose-response. While no inhibitors of FH were confirmed, a series of phenyl-pyrrolo-pyrimidine-diones (12 compounds) were identified as activators of human fumarate hydratase. […] The binding of two compounds from the series to human fumarate hydratase was confirmed by microscale thermophoresis. The low hit rate in this screening campaign confirmed that FH is a "tough target" to modulate, and the small molecule activators of human fumarate hydratase reported here may serve as a starting point for further optimization and development into cellular probes of human FH and potential drug candidates.
For primary high-throughput screen, 3 ul of FH solution (containing 13.33nM human fumarate hydratase, 13.33IU/ml malic dehydrogenase, 0.2mM NAD, 0.067mg/ml diaphorase and 0.067mM resazurin in the assay buffer (50 mM Tris pH 8.0, 5 mM MgCl2, 0.01% Brij 3) was dispensed into each well in a black solid bottom 1536-well assay plate (Greiner Bio-One) using a BioRAPTR FRD dispenser (Beckman Coulter, Brea, CA). A 1536-well pintool dispenser outfitted with 20 nl pins (Wako Automation, San Diego, CA) was used to transfer 20 nL of DMSO-solubilized compound (Cherrypick plates) to each 1536-well assay plate. Each compound was screened at five concentrations: 15 nM, 151 nM, 1.5 uM, 15.4 uM, 76.9 uM. Following compound transfer, plates were incubated in room temperature for 10 minutes. 1 uL of substrate solution containing fumaric acid (160 uM) was dispensed via BioRAPTR FRD to initiate the reaction. Plates were immediately transferred to a ViewLux microplate imager (PerkinElmer, Waltham, MA), and any resulting resorufin fluorescence was measured (exitation/emission, 525/598 nm) at 0 and 15 minutes. The exposure time is 1 second. Fluorescence from each well was normalized using enzyme-free and DMSO-treated control wells on each plate, and changes in fluorescence (delta RFU) were calculated using the difference in fluorescent signal for each well at 15 minutes versus 0 minutes.
For COc1ccc(N2CCN(C(=O)c3c(C)oc4nc(C)nc(N5CCCC5)c34)CC2)cc1, the “activity change, negative = inhibition” value was -7.16% (inactive).
With Fc1ccc(-c2nc(-c3ccccc3F)[nH]c2-c2ccncc2)cc1 the “activity change, negative = inhibition” value was -0.997% (inactive).
With O=S(=O)(c1ccc(Cl)cc1)c1nnn2c1nc(NC1CCCC1)c1sccc12 the “activity change, negative = inhibition” value was -1.98% (inactive).
For CNc1ccc(-c2nc(-c3ccccc3C)no2)cc1[N+](=O)[O-], the “activity change, negative = inhibition” value was 0.855% (inactive).
CCC1OC(=O)C(C)CC(C)C(=O)/C(C)=C/C(C)C(=O)/C=C/C1(C)O (stereo not drawn) was tested, and the “activity change, negative = inhibition” value was 4.92% [at 53.3 µM] (inactive).
For COc1cc(O)c(C(=O)CCc2ccc(O)cc2)c(O[C@@H]2O[C@H](CO)[C@@H](O)[C@H](O)[C@H]2O)c1, the activity change, negative = inhibition was -13.3% [at 53.3 µM] (inactive).
In the case of COc1ccc(-c2cn3c(C)c(C(=O)Nc4cc(C)cc(C)c4)sc3n2)cc1, the “activity change, negative = inhibition” value is reported as -2.84% (inactive).
For CCN(Cc1ccccc1)C(=O)CCS(=O)(=O)c1ccc2c(c1)oc(=O)n2C, the “activity change, negative = inhibition” value was -6.23% (inactive).
With CCc1ccc(CN(Cc2ccco2)C(=O)c2ccccc2Cl)cc1 the “activity change, negative = inhibition” value was -25.2% (inactive).
With O=C(CN1C(=O)COc2ccc(S(=O)(=O)N3CCOCC3)cc21)N1CCN(c2cccc(Cl)c2)CC1 the “activity change, negative = inhibition” value was -5.4% (inactive).
In the case of C=CC(C)(O)CC/C=C(\C)C(=O)OC1C(O)C(CO)OC(OC(=O)C23CCC(C)(C)CC2C2=CCC4C5(C)CCC(OC6OC(COC7OCC(OC(C)=O)C(O)C7OC7OC(COC(C)=O)C(O)C(O)C7OC(C)=O)C(O)C(O)C6OC6OCC(O)C(O)C6O)C(C)(C)C5CCC4(C)C2(C)C(O)C3O)C1OC1OCC(OC2OCC(O)C(OC3OCC(O)C(O)C3O)C2O)C(O)C1O (stereo not drawn), the “activity change, negative = inhibition” value is reported as 3.1% [at 13.5 µM] (inactive).
In the case of COc1ccc(OC)c(CNC(=O)c2c3c(nc4ccccc24)C(=O)N(C2CCCCC2)C3)c1, the “activity change, negative = inhibition” value is reported as -6.19% (inactive).
For CCOc1ccc(S(=O)(=O)N2CCCCCC2)c2ccccc12, the “activity change, negative = inhibition” value was -12.1% (inactive).
With CC(=O)O[C@@H]1CC2C(C)(C)C(=O)C=C[C@]2(C)C2CC[C@]3(C)C(=CC(=O)[C@@H]3c3ccoc3)[C@@]21C (stereo partly drawn) the “activity change, negative = inhibition” value was 8.3% [at 53.3 µM] (inactive).
With CCCN(C(=O)Cn1ncc2c([nH]c3ccc(C)cc32)c1=O)c1ccccc1C the “activity change, negative = inhibition” value was -18% (inactive).
With CC1(C)C[C@H]2C3=CCC4[C@@]5(C)CC[C@H](O[C@H]6O[C@H](C(=O)O)[C@@H](O)[C@H](O)[C@H]6O[C@H]6O[C@H](CO)[C@@H](O)[C@H](O)[C@H]6O[C@@H]6O[C@H](CO)[C@@H](O)[C@H](O)[C@H]6O)[C@](C)(CO)C5CC[C@@]4(C)[C@]3(C)CC[C@@]2(C)[C@H](O[C@@H]2OC[C@H](O)[C@H](OC3O[C@H](CO)[C@@H](O)[C@H](O)[C@H]3O)[C@H]2O)[C@@H]1O (stereo partly drawn) the “activity change, negative = inhibition” value was 17.6% [at 13.5 µM] (inactive).
C[C@@H]1COCCN1c1cc(C2(S(C)(=O)=O)CC2)nc(-c2cccc3[nH]ccc23)n1 was tested, and the “activity change, negative = inhibition” value was -3.26% (inactive).
In the case of O=C(Cn1c(=O)n(Cc2cccs2)c(=O)c2cccnc21)Nc1ccc(F)cc1, the “activity change, negative = inhibition” value is reported as -20.5% (inactive).
Cc1cc(Br)ccc1NC(=O)Cn1cnc2sc(C)c(S(=O)(=O)N3CCN(C)CC3)c2c1=O was tested, and the “activity change, negative = inhibition” value was 3.35% (inactive).
With Cc1ccc(-c2nnc3c4ccccc4c(C)nn23)cc1NC(=O)c1cccc(Br)c1 the “activity change, negative = inhibition” value was 3.86% (inactive).
With C/C=C(\C)C1C(C)=CC2CCC(OS(=O)(=O)O)C(C)C2C1/C=C/C=C/C(=O)O (stereo not drawn) the “activity change, negative = inhibition” value was -1.4% [at 53.3 µM] (inactive).
With Cc1ccccc1C#Cc1ccc(CCC(=O)O)cc1 the “activity change, negative = inhibition” value was -7.53% (inactive).
For COC(=O)c1[nH]c(=O)c2ccccc2c1-c1ccc[nH]1, the “activity change, negative = inhibition” value was 1.76% (inactive).
For CC(O)COc1ccccc1 (stereo not drawn), the “activity change, negative = inhibition” value was -10.1% [at 53.3 µM] (inactive).
C/C=C(\C)C(=O)OC1C=C(C)CC(OC(=O)c2ccc(O)cc2)C2C1(C)CCC2(O)C(C)C (stereo not drawn) was tested, and the “activity change, negative = inhibition” value was -1.59% [at 53.3 µM] (inactive).
With Cc1cc(C)c(NC(=O)c2cc3sc(Cl)cc3n2C)c(C)c1 the “activity change, negative = inhibition” value was -0.541% (inactive).
With CC(=O)O[C@@H]1c2c3c(cc(O)c2C(=O)O[C@@H]1C)O[C@@]1(C)[C@@H](O)C[C@H]2C(C)(C)C(=O)C=C[C@]2(C)[C@@H]1C3 the “activity change, negative = inhibition” value was -6.54% [at 53.3 µM] (inactive).
With CC/C(=C(/CC)c1ccc(O)c(CN(CC)CC)c1)c1ccc(O)c(CN(CC)CC)c1 the “activity change, negative = inhibition” value was -1.42% (inactive).
O=C(Nc1ccc2nc(SCC(=O)N3CCCc4ccccc43)sc2c1)c1ccc(F)cc1 was tested, and the “activity change, negative = inhibition” value was -6.95% (inactive).
COc1ccc(C)cc1NC(=O)COCc1cc(-c2cccs2)on1 was tested, and the “activity change, negative = inhibition” value was -26.2% (inactive).
Cc1ccc(S(=O)(=O)N2CCC(C(=O)Nc3cc(C)ccc3C)CC2)cc1 was tested, and the “activity change, negative = inhibition” value was -35.1% (inactive).
For COCCNS(=O)(=O)c1cc(-c2nn3c(C)nnc3c3ccccc23)ccc1C, the “activity change, negative = inhibition” value was -5.96% (inactive).
With CC(=O)N1CCc2cc(S(=O)(=O)NC(Cc3ccccc3)C(=O)NCc3ccc(C)cc3)ccc21 (stereo not drawn) the “activity change, negative = inhibition” value was 10.6% (inactive).
For COc1ccc(NC(=O)CCN2CCN(CCO)CC2)cc1, the “activity change, negative = inhibition” value was 9.05% (inactive).
In the case of CC(F)(F)CN1CCOc2c(nn(-c3ccccc3Cl)c2-c2ccc(Cl)cc2)C1=O, the “activity change, negative = inhibition” value is reported as -12.3% (inactive).
COc1ccc(Cc2nc3ccc(C(=O)NCc4ccccc4Cl)cc3o2)cc1 was tested, and the “activity change, negative = inhibition” value was -18.8% (inactive).
With CCOC(=O)c1ccc(NC(=O)c2c(NCc3cccs3)sc3c2CCCC3)cc1 the “activity change, negative = inhibition” value was -9.56% (inactive).
In the case of Cn1c(=O)c2c(n3c4ccccc4nc13)NC(=O)CC2c1cccc(Cl)c1 (stereo not drawn), the “activity change, negative = inhibition” value is reported as -25.1% (inactive).
For CC(=O)c1cnc2ccc(-c3cc(Cl)c(O)c(Cl)c3)nc2c1NC1CCC(CN(C)C)CC1 (stereo not drawn), the “activity change, negative = inhibition” value was -1.45% [at 0.673 µM] (inactive).
C=C1CCC2C(C)(COC(C)=O)CCCC2(C)C1CCC(C)CC(=O)O (stereo not drawn) was tested, and the activity change, negative = inhibition was -0.374% [at 53.3 µM] (inactive).
In the case of COC(=O)c1cc(NC(=O)c2cnc(SC)nc2-c2ccccc2)cc(C(=O)OC)c1, the “activity change, negative = inhibition” value is reported as -19.3% (inactive).
With CSc1ccc(CCNC(=O)c2cc(C)nc3c2c(C)nn3-c2cccc(F)c2)cc1 the “activity change, negative = inhibition” value was -4.49% (inactive).
With Cc1cc(C)c2oc(C(=O)Nc3ccc(S(=O)(=O)N(C)c4ccccc4)cc3)cc(=O)c2c1 the “activity change, negative = inhibition” value was -17.4% (inactive).
With C=C1C2(CCC(=O)OC2(C)C)CC(OC(=O)/C(C)=C/C)C2(C)C13OC14C(=O)OC(C)(C(=O)C12C(=O)OC4C)C3OC(C)=O (stereo not drawn) the activity change, negative = inhibition was “inactive”.
NC(=O)c1cnc(NCCc2ccc(O)c(Cl)c2)nc1NCc1ccccc1 was tested, and the “activity change, negative = inhibition” value was -22.4% (inactive).
For Cc1cc(NC(=O)CC(C)C)cc(-c2nc3ncccc3o2)c1O, the “activity change, negative = inhibition” value was -0.21% (inactive).
With Cc1nc2nc(NCc3cccc(Br)c3)[nH]n2c(=O)c1Cc1ccccc1 the “activity change, negative = inhibition” value was -4.21% (inactive).
For C/C1=C\CC(C)(C)/C=C/C/C(C(=O)O)=C/CC1, the “activity change, negative = inhibition” value was -17.8% (inactive).
CCOc1cc(/C=C(\C#N)C(=O)Nc2ccccc2C)ccc1OCc1cc(=O)n2nc(CC)sc2n1 was tested, and the “activity change, negative = inhibition” value was -13.3% (inactive).
In the case of C1CCC[C@H]2CCCN3CC[C@@H](CCCCCC[C@@H]4CCCN5CC[C@@H](CC1)O[C@@H]45)O[C@@H]23, the “activity change, negative = inhibition” value is reported as -2.71% [at 0.217 µM] (inactive).
For CC(C)C1=CC2C(CC[C@]2(C)O)[C@](C)(O)CC1 (stereo partly drawn), the “activity change, negative = inhibition” value was -0.171% (inactive).
In the case of CCOc1ccc(CNC(=O)c2cc(-c3ccc(Cl)s3)nc3ccccc23)cc1, the “activity change, negative = inhibition” value is reported as 12.2% (inactive).
In the case of COc1ccc(NC(=O)C(c2ccccc2)N2Cc3ccccc3C2=O)cc1 (stereo not drawn), the “activity change, negative = inhibition” value is reported as -21.3% (inactive).

From PubChem BioAssay AID1347055 (National Center for Advancing Translational Sciences (NCATS), 2019)
% is set by controls: 0 for no effect and ±100 for the full control effect.
Note: the screen sought activators but most active calls are inhibition curves; nearly all actives have a fitted effect of over 45% in size.
